For 8 sequences, binding signal results are on record in article PMC7862700, “An all-to-all approach to the identification of sequence-specific readers for epigenetic DNA modifications on cytosine”.

Holding throughout (assay): DAPPL (digital affinity profiling via proximity ligation, sequencing); 10 mM Tris-HCl pH 7.5, 50 mM NaCl, 1 mM DTT, 4% glycerol, room temperature, 30 min; GST-TFs on glutathione beads, 16-mer random dsDNA library, 0.1% formaldehyde crosslink after washing; high values mean tight binding
Common to all, as to details: protein: recombinant; tags: N-terminal GST; dsDNA, one strand shown

The target of one test is T1, ERF (Homo sapiens, UniProt P50548 1-548).
T1 sequence: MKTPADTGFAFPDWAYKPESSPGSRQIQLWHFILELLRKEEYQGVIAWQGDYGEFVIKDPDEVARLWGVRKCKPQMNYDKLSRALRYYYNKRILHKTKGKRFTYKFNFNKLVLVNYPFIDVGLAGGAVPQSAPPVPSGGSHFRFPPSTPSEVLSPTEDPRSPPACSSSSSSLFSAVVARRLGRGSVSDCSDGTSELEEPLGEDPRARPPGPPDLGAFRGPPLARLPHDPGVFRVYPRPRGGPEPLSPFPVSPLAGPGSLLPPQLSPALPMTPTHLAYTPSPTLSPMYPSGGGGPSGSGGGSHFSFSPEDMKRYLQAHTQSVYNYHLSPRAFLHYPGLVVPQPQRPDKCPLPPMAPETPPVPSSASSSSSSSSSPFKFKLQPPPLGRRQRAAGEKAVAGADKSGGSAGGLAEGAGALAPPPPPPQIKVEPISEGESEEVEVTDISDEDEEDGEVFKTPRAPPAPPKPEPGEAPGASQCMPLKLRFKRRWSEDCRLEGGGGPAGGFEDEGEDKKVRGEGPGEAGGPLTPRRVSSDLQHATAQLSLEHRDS
Put shortly:
(§1)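 Sequencing on an Illumina NextSeq500 followed washing, crosslinking with 0.1% formaldehyde, proximity ligation (BsaI/T4 ligase, 1 h, 37 °C) and PCR amplification of pools that had been incubated for 30 min at room temperature with 200 nmole of a random double-stranded 16-mer DNA library in Tris/NaCl/DTT/glycerol buffer. Each pool held DNA-barcoded human transcription factors, expressed in yeast as GST fusions and captured on glutathione beads, plus a tag-only sample. Binding signal is a hexamer's read frequency for a factor divided by its frequency in the tag-only sample.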

The target in the next test is T2, ETV3L (Homo sapiens, UniProt Q6ZN32 1-361).
T2 sequence: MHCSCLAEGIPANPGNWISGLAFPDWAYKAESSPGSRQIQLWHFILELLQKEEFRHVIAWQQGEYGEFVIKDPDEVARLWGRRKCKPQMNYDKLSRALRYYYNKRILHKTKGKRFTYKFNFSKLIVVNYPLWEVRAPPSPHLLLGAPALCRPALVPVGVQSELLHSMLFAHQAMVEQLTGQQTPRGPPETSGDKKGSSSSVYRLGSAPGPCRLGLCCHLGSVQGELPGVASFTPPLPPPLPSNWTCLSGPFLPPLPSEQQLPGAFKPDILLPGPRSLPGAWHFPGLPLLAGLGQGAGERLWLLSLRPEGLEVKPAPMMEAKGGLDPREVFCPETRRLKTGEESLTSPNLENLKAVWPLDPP
Put shortly:
as §1

The next test deals with T3, ETS2 (Homo sapiens, UniProt P15036 1-469).
T3 sequence: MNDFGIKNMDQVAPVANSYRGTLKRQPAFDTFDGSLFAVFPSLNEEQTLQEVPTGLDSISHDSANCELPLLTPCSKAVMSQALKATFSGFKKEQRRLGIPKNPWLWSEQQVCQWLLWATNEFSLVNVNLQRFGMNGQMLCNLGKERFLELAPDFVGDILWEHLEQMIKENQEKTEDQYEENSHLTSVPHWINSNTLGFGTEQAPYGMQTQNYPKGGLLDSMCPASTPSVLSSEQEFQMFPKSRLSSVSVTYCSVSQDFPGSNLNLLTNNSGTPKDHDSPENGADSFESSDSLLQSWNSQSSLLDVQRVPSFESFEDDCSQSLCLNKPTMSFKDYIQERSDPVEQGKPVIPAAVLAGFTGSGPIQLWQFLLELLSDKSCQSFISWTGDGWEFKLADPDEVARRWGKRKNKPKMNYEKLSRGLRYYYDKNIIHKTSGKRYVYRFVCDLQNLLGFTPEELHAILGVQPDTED
The gist of the method: as §1

Another test concerns the target T4, SPDEF (Homo sapiens, UniProt O95238 1-335).
T4 sequence: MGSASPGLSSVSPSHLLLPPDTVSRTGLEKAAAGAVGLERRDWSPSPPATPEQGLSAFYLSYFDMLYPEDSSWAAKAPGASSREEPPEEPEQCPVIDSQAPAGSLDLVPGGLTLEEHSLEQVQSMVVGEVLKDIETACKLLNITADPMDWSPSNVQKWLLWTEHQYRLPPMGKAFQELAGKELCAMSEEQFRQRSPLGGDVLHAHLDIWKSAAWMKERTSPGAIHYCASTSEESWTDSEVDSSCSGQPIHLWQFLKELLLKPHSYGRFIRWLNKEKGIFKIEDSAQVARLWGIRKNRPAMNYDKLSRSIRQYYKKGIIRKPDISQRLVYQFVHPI
Put shortly:
as §1

The next test addresses T5, ETV7 (Homo sapiens, UniProt Q9Y603 1-341).
T5 sequence: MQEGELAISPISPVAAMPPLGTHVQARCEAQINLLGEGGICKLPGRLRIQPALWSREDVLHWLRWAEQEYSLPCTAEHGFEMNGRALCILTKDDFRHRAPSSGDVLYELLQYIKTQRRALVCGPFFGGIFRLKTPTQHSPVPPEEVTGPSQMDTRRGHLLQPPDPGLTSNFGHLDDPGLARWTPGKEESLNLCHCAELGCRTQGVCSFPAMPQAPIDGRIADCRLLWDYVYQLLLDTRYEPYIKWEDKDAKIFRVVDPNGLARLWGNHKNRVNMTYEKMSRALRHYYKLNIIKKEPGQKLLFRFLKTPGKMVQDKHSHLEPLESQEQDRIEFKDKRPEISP
Put shortly:
as §1

The next test has as its target T6, ELF5 (Homo sapiens, UniProt Q9UKW6-2 1-255).
T6 sequence: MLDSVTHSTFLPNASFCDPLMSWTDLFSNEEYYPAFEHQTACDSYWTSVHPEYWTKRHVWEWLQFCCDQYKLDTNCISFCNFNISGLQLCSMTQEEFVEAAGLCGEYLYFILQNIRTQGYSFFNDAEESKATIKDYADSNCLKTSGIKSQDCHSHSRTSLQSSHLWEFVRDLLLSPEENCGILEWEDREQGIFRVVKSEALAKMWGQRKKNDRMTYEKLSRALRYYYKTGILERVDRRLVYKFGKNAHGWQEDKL
Put shortly: as §1

In another test the target is T7, ETV3 (Homo sapiens, UniProt P41162-2 1-143).
T7 sequence: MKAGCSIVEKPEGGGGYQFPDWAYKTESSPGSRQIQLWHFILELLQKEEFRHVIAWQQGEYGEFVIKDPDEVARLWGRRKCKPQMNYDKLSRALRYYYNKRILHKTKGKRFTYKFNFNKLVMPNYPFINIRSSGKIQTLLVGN
Put shortly: as §1

The target in another test is ETV6 (Homo sapiens, UniProt P41212 1-452). The gist of the method:
as §1

Chain of ETV6 (P41212 whole entry): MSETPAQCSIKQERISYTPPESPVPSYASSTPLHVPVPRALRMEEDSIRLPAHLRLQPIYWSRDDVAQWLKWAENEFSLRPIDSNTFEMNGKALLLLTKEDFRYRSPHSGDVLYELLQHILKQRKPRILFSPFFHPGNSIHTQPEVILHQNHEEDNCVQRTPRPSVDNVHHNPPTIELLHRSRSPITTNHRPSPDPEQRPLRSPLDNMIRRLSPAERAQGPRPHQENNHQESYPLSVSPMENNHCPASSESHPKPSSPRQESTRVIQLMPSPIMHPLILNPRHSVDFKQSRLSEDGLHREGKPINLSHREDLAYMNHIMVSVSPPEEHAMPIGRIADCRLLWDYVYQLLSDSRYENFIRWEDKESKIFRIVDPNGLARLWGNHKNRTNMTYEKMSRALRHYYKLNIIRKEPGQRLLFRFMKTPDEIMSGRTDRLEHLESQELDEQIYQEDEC

As to TTGCAT, the binding signal with ERF was 1.37 fold enrichment (6-mer frequency, TF over GST control); in the test with ETV3L it was 1.56 fold enrichment (6-mer frequency, TF over GST control); with ETS2 it was 1.42 fold enrichment (6-mer frequency, TF over GST control); in the test with SPDEF, 1.51 fold enrichment (6-mer frequency, TF over GST control); in the test with ETV7, 1.35 fold enrichment (6-mer frequency, TF over GST control); with ELF5, 1.4 fold enrichment (6-mer frequency, TF over GST control). For the same sequence, the binding signal in the test with ETV3 is 1.49 fold enrichment (6-mer frequency, TF over GST control); with ETV6 it was 1.38 fold enrichment (6-mer frequency, TF over GST control).

Consider TGTTAA, for which the binding signal with ERF is 1.19 fold enrichment (6-mer frequency, TF over GST control); with ETV3L, 1.14 fold enrichment (6-mer frequency, TF over GST control); in the test with ETS2, 1.11 fold enrichment (6-mer frequency, TF over GST control); in the test with SPDEF, 1.09 fold enrichment (6-mer frequency, TF over GST control); in the test with ETV7, 1.1 fold enrichment (6-mer frequency, TF over GST control); with ELF5, 1.13 fold enrichment (6-mer frequency, TF over GST control). The binding signal is 1.16 fold enrichment (6-mer frequency, TF over GST control) in the test with ETV3 and 1.16 fold enrichment (6-mer frequency, TF over GST control) with ETV6.

AAATCT: the binding signal with ERF was 1.3 fold enrichment (6-mer frequency, TF over GST control); in the test with ETV3L, 1.32 fold enrichment (6-mer frequency, TF over GST control); with ETS2 it was 1.33 fold enrichment (6-mer frequency, TF over GST control); in the test with SPDEF, 1.25 fold enrichment (6-mer frequency, TF over GST control); in the test with ETV7 it was 1.16 fold enrichment (6-mer frequency, TF over GST control); in the test with ELF5, 1.27 fold enrichment (6-mer frequency, TF over GST control). Also, the binding signal in the test with ETV3 was 1.19 fold enrichment (6-mer frequency, TF over GST control); with ETV6, 1.24 fold enrichment (6-mer frequency, TF over GST control).

Consider CTTAAT, for which the binding signal with ERF is 1.27 fold enrichment (6-mer frequency, TF over GST control); with ETV3L it was 1.4 fold enrichment (6-mer frequency, TF over GST control); with ETS2, 1.37 fold enrichment (6-mer frequency, TF over GST control); with SPDEF, 1.25 fold enrichment (6-mer frequency, TF over GST control); in the test with ETV7, 1.33 fold enrichment (6-mer frequency, TF over GST control); in the test with ELF5 it was 1.25 fold enrichment (6-mer frequency, TF over GST control). For the same sequence, the binding signal with ETV3 was 1.27 fold enrichment (6-mer frequency, TF over GST control); with ETV6, 1.25 fold enrichment (6-mer frequency, TF over GST control).

For the sequence GTTCTC, the binding signal is 1.22 fold enrichment (6-mer frequency, TF over GST control) with ERF; 1.35 fold enrichment (6-mer frequency, TF over GST control) with ETV3L; 1.24 fold enrichment (6-mer frequency, TF over GST control) with ETS2; 1.22 fold enrichment (6-mer frequency, TF over GST control) with SPDEF; 1.26 fold enrichment (6-mer frequency, TF over GST control) with ETV7; 1.25 fold enrichment (6-mer frequency, TF over GST control) in the test with ELF5. Further, the binding signal is 1.35 fold enrichment (6-mer frequency, TF over GST control) in the test with ETV3 and 1.23 fold enrichment (6-mer frequency, TF over GST control) with ETV6.

Take GGTCTT: the binding signal with ERF was 1.22 fold enrichment (6-mer frequency, TF over GST control); in the test with ETV3L, 1.07 fold enrichment (6-mer frequency, TF over GST control); in the test with ETS2 it was 1.23 fold enrichment (6-mer frequency, TF over GST control); in the test with SPDEF it was 1.12 fold enrichment (6-mer frequency, TF over GST control); in the test with ETV7 it was 1.19 fold enrichment (6-mer frequency, TF over GST control); in the test with ELF5 it was 1.2 fold enrichment (6-mer frequency, TF over GST control). Moreover, in the test with ETV3, the binding signal was 1.16 fold enrichment (6-mer frequency, TF over GST control).

Turning to CTAACC, the binding signal was 1.17 fold enrichment (6-mer frequency, TF over GST control) in the test with ERF; 1.2 fold enrichment (6-mer frequency, TF over GST control) in the test with ETV3L; 1.15 fold enrichment (6-mer frequency, TF over GST control) in the test with ETS2; 1.09 fold enrichment (6-mer frequency, TF over GST control) with SPDEF; 1.04 fold enrichment (6-mer frequency, TF over GST control) in the test with ETV7; 1.14 fold enrichment (6-mer frequency, TF over GST control) in the test with ELF5. Besides, the binding signal with ETV3 is 1.16 fold enrichment (6-mer frequency, TF over GST control).

In the case of GCTTTG, the binding signal is 1.09 fold enrichment (6-mer frequency, TF over GST control) with ERF; 1.19 fold enrichment (6-mer frequency, TF over GST control) in the test with ETV3L; 1.16 fold enrichment (6-mer frequency, TF over GST control) in the test with ETS2; 1.12 fold enrichment (6-mer frequency, TF over GST control) in the test with SPDEF; 1.44 fold enrichment (6-mer frequency, TF over GST control) in the test with ETV7; 1.13 fold enrichment (6-mer frequency, TF over GST control) with ELF5. Also, the binding signal with ETV3 was 1.15 fold enrichment (6-mer frequency, TF over GST control); in the test with ETV6 it was 1.24 fold enrichment (6-mer frequency, TF over GST control).
